The values below come from PubChem BioAssay AID588358 (NMMLSC, 2011).

Structures are written as SMILES. Out of some 310,000 compounds screened, about 1,500 (0.48%) were called active. This excerpt belongs to a sample that is enriched for actives. Unmarked numbers belong to inactive results.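 The calls were made as follows: active = binding more than 3 SD below its plate's average and above zero; inconclusive = below that plate limit but binding exactly zero; inactive = the rest.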

In this assay the target is Desmoglein-3 (Homo sapiens) (UniProt P32926). Nature of the assay: inhibitors of pemphigus antibody binding to DSG3, primary screen, biochemical, bead-based, flow cytometry, scFv-GFP (AID 588358).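 Also: hits lower antibody fragment binding to DSG3.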 The note with it: DSG3-coupled beads, scFv-anti-DSG3-GFP binding, at 10 µM, stronger effect = lower value. A general note: A flow cytometer gives signals particle by particle.
Sequence of Desmoglein-3 (Homo sapiens) (P32926 whole entry, looked up, the tested form may be a part): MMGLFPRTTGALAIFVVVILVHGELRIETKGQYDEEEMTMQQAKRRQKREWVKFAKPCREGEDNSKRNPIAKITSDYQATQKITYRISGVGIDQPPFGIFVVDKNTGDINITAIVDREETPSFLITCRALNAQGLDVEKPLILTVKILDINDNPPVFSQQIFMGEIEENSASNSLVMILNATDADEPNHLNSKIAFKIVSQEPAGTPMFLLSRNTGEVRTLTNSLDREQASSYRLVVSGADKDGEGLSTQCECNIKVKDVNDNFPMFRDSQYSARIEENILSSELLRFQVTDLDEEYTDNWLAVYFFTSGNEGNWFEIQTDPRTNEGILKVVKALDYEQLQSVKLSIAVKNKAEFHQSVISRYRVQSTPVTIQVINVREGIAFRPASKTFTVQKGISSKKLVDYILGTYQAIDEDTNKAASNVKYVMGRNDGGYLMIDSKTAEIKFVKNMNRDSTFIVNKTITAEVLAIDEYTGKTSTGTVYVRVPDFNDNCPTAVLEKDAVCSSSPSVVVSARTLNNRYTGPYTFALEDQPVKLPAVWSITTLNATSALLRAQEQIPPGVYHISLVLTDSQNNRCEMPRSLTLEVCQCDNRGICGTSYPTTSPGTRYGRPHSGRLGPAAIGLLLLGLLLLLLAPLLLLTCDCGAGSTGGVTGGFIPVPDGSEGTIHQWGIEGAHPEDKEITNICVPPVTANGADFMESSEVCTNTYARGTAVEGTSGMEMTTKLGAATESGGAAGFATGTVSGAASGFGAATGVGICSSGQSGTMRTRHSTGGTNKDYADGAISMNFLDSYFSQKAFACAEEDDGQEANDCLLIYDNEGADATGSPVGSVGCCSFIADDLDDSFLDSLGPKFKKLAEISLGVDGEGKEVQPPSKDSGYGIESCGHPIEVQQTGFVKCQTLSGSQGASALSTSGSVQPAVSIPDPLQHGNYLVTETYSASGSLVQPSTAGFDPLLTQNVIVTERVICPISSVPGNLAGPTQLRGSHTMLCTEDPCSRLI
Turning to `Cn1c(=O)[nH]c(=O)c2c1[nH]c(=S)n2Cc1ccccc1`, the binding (percent of control) is 99.1%.
For `COC(=O)c1sccc1NC(=O)c1cc(OC)c(OC)c(OC)c1` the value was 81.8%.
In the case of `CC(C)CNS(=O)(=O)c1ccc(C(=O)Nc2ccc3c(c2)OCO3)cc1` it was 85.2%; in that of `CCN(C(=O)Nc1cccc2ccccc12)c1ccccc1`, 103%; in that of `COc1ccc(-c2noc(COc3ccc(Cl)c(C)c3)n2)cc1`, 66.6% (active).
In the case of `COC(=O)c1ccccc1N=NNc1ccc([N+](=O)[O-])cc1` it was 104%; in that of `CC1CCN(S(=O)(=O)c2ccc(S(=O)(=O)NCc3cccnc3)cc2)CC1`, 94.4%; in that of `COc1cccc(/C=N/NC(=O)C(=O)N2CCCC2)c1`, 102%.
On to `CN(C(=O)COC(=O)c1cc(-c2ccco2)nc2ccccc12)C1CCS(=O)(=O)C1` (stereo not given), for which the binding (percent of control) is 59.4% (active).
In the case of `CC(C)CCC(=O)Nc1cc(S(=O)(=O)N2CCOCC2)ccc1N1CCCC1` it was 104%; in that of `O=C(COC(=O)CCc1c[nH]c2ccccc12)Nc1cccc(Cl)c1`, 102%.
For `Clc1cccc(N=C2NN=C(c3ccc4c(c3)OCCO4)CS2)c1` the value was 97.3%; for `O=C(NCCc1cccc(F)c1)C1CC(O)CN1C(=O)Nc1ccccc1` (stereo not given), 94.3%.
For `O=C(CN1C(=O)c2ccc([N+](=O)[O-])cc2C1=O)Nc1nnc(C2CC2)s1` the value was 66.2% (active); for `COc1ccc(S(=O)(=O)N2CCCC(C(=O)Nc3ccc(NC(=O)c4ccccn4)cc3)C2)cc1` (stereo not given), 101%; for `O=C(O)c1ccc(S(=O)(=O)c2ccccc2)s1`, 123%.
With `CC(CNS(=O)(=O)c1ccc(Br)cc1)CN(C)C` (stereo not given), the binding (percent of control) is 102%.
In the case of `C[C@@H]1CN([C@H](C)CO)S(=O)(=O)c2ccc(C#CC3CCCCC3)cc2O[C@H]1CN(C)C(=O)Cc1ccncc1` it was 123%; in that of `O=[N+]([O-])c1c(NCCO)cc(Sc2nc3ccccc3s2)c2nonc12`, 83.3% (active).
As to `O=C(CSc1ncn[nH]1)Nc1nc2c(F)c(F)c(F)cc2s1`, the binding (percent of control) is 94%.
For `COc1cc(/C=N\NC(=O)c2nonc2N)c(OC)cc1Br` the value was 89.4%; for `Cc1ccc(Cc2c(-c3ccccc3)nc3ccc(Cl)cn23)cc1`, 105%.
For `CCOc1ccc(Cn2nnc(C(=O)Nc3ccc(OC)cc3OC)c2N)cc1` the value was 81.7% (active); for `CSc1ncc(Cl)c(C(=O)Nc2cc(C)ccc2C)n1`, 95%; for `CCOC(=O)CNc1nc(Cl)nc(Nc2ccccc2)n1`, 90.6%.
For `O=C(O)C1CCCN1c1nc(Cl)ccc1[N+](=O)[O-]` (stereo not given) the value was 90.2%; for `COc1cc(/C=C/C(=O)N2CCc3ccccc3C2)cc(OC)c1OC`, 68.1% (active).
Regarding `COc1ccc(NC(=O)CCCC(=O)c2ccccc2)cc1`, the binding (percent of control) is 72.9% (active).
For `Cc1cc2cc3n(c2nn1)N=C(Cl)CC3`, the binding (percent of control) is 104%.
In the case of `CSc1ncccc1C(=O)N1CCCC(Nc2ccc(F)c(F)c2)C1` (stereo not given) it was 104%; in that of `Cc1ccc(C(=O)N2CCCc3ccccc32)c(Cl)c1`, 104%; in that of `COc1ccc(-c2nc(CS(=O)CC(=O)NCc3ccccc3)c(C)o2)cc1OC` (stereo not given), 97.4%.
For `O=C(N/N=C/c1cccnc1)c1cc2ccccc2cc1O` the value was 97.3% (active).
For `COC(=O)[C@H]1C[C@H](OC(=O)NCc2ccccc2)[C@@]2(O)CN(S(=O)(=O)c3ccc(C)cc3)CC2[C@H]1C(=O)OC` (stereo not given in full) the value was 110%; for `Cc1ccc(-c2ccc(CN3C(C)C(=O)N(Cc4cn(CCC5OCCCO5)nn4)CCS3(=O)=O)cc2)cc1` (stereo not given), 104%.
With `CCN(CC(=O)Nc1ccc(NC(C)=O)cc1)C(=O)C1CC(=O)N(c2ccc3c(c2)OCCO3)C1` (stereo not given), the binding (percent of control) is 102%.
Turning to `COc1ccc(-c2cn3ccsc3n2)cc1`, the binding (percent of control) is 107%.
In the case of `Cc1cccc(OCCNC(=O)CSc2ccc(C(F)(F)F)cc2[N+](=O)[O-])c1` it was 114%.
In the case of `O=C(CSc1ccc(-c2ccccn2)nn1)Nc1ccccc1` it was 101%.
In the case of `Cc1cccc(C)c1NC(=O)CNC(=O)c1ccc(N2CCOCC2)c([N+](=O)[O-])c1` it was 95.2%; in that of `Cc1cnc(C(=O)OCC(=O)NCCCc2ccccc2)cn1`, 104%; in that of `Cc1ccc(NC(=O)N2CCSc3ccccc32)cc1`, 63% (active).
For `CCN(CC)C(=O)C(C)N1c2cccc3cccc(c23)S1(=O)=O` (stereo not given), the binding (percent of control) is 98.7%.
As to `CN1OC[C@@H]2CN(C(=O)c3ccc(-c4ccccc4)cc3)[C@H](c3ccc(-c4cccc(F)c4)cc3)C[C@@H]21`, the binding (percent of control) is 98.8%.
On to `C[C@H]1Cn2cnc(C(=O)N[C@@H](Cc3c[nH]c4ccccc34)C(=O)OC(C)(C)C)c2C(=O)N1`, for which the binding (percent of control) is 98.2%.
Regarding `COc1ccc(NC(=O)C2CCC(CNC(=O)[C@@H]3Cc4ccccc4CN3)CC2)cc1` (stereo not given in full), the binding (percent of control) was 104%.
In the case of `Cc1ccc(-c2nn(-c3ccccc3)cc2/C=C2\SC(=S)N(CCCCCC(=O)O)C2=O)o1` it was 93.2%.
For `CCOC(=O)c1cnn2c(SC)ncnc12` the value was 105%.
In the case of `COc1ccc(N2CCN(c3ccc([N+](=O)[O-])nc3)CC2)cc1` it was 77.8%; in that of `Cc1cc(C)n(-c2ccc(Cl)c(C(=O)O)n2)n1`, 56.1% (active).
